Growth data for 3 compounds are collected here from PubChem BioAssay (NCI).

Each structure is given as a SMILES string. The panel holds about 83,000 compounds, 20% with a hit somewhere; the sample as a whole holds those more often.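 The endpoint reported here, percent growth, reads 100 for growth as untreated, 0 for no net growth and -100 for all cells dead.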 Values without a mark were called inactive. The source made the active and inactive calls. The calls were made as follows: active = growth percent below 10; inactive = the rest.

What all share (experiment): NCI-60 one-dose screen, 48 h (100 = growth as untreated, 0 = no growth, -100 = all killed)
What all share (conditions): 10 µM

Assay [1] deals with K-562 leukemia.
Assay [2] concerns MALME-3M melanoma.
The test system of assay [3] is MDA-MB-231 breast.
Assay [4] deals with RXF 393 renal.
Assay [5] deals with SF-295 CNS.
The test system of assay [6] is SF-539 CNS.
The test system of assay [7] is UACC-257 melanoma.
In assay [8] the test system is M14 melanoma.
Assay [9] deals with DU-145 prostate.
Assay [10] concerns SF-268 CNS.

Regarding `NC(=O)c1cc([N+](=O)[O-])c(Cl)c([N+](=O)[O-])c1Cl`, the growth in [1] was 8.14% (active); in assay [2], -51.5% (active); in assay [3], 1.49% (active); in assay [4], -89.6% (active); in assay [5], 95.5%; in assay [6], 5% (active). Besides, the growth was -29.2% (active) in assay [7] and -21.9% (active) in assay [8].

As for `CC1CCC2(OC1)OC1C(O)C3C4CCC5CC(OC6OC(CO)C(OC7OC(CO)C(O)C(OC8OCC(O)C(O)C8O)C7OC7OC(CO)C(O)C(OC8OC(CO)C(O)C(O)C8O)C7O)C(O)C6O)C(O)CC5(C)C4CCC3(C)C1C2C` (stereo unspecified), the growth in assay [9] is -100% (active); in assay [1] it was -100% (active); in [2], 14.8%; in [3], -70.2% (active); in assay [4], -71.6% (active); in [10], -39.7% (active). The growth was -77.9% (active) in [5], -53.3% (active) in [6], -85.7% (active) in assay [7] and 62.9% in assay [8].

In the case of `CCOP(=O)(OCC)/C(C#N)=C/c1ccc(Br)cc1`, the growth in assay [9] is 107%; in [2] it was 107%; in assay [3] it was 106%; in [10], 95.2%; in assay [5], 106%; in [6] it was 95.9%. Also, the growth is 93.7% in assay [7] and 98.4% in assay [8].
